Laboratory results: PubChem BioAssay
Values joined by “and” are separate entries in the source; they are usually repeats but may differ in a detail not shown here. Identical values can stand only once. Active and inactive are the calls of the source.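 How the source made its calls, unless noted: active means inhibition at or above 50% relative to wild type and mutant plate controls; inactive means inhibition below 50%.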

Tests used:
[1] = inhibitors of TNFa-induced NFkB p65 translocation, primary screen, imaging, HUVEC, MLSMR starter and 10KST1 sets (AID 438;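 active means inhibition above 20% together with a positive visual image hit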;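 further: compound added about 3h40 before a 20 min TNFalpha stimulation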;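 on inhibition: signal is the nuclear over cytoplasmic p65 intensity ratio per well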); conditions: HUVEC TNFa-induced p65 nuclear translocation; cell count: measured here: nuclei count (cytotoxicity indicator), at 2.08 µM; inhibition: at 2 µM, stronger effect = higher value, 0% TNFa-plus-vehicle, 100% no-TNFa wells
[2] = inhibitors of mutant huntingtin aggregation, primary screen, imaging, exon1htt(103Q)mCFP cells, high-content imaging (AID 483;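 active means visual image review flags a hit and inhibition of aggregation exceeds 20%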;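 further: compound exposure lasted 3 days before fixation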;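 on nuclei count: percent of the per-plate median nuclei count of sample wells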); conditions: exon1htt(103Q)mCFP cell line, aggregate imaging, at 2 µM; inhibition of aggregation: stronger effect = higher value; nuclei count: measured here: cell count, toxicity
[3] = inhibitors of E-selectin induction by TNFa, primary screen, imaging, HUVEC, immunofluorescence, MLSMR starter and 10KST1 sets (AID 487;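 active means visually confirmed hit in the image check and inhibition above 20%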;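 on inhibition: signal is fraction of cell area covered by stained E-selectin grains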;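 on nuclei count: 100% = median nuclei count of all wells on the same plate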); conditions: HUVEC TNFalpha-induced E-selectin immunofluorescence imaging, at 2 µM; inhibition: stronger effect = higher value; nuclei count: measured here: cell number, toxicity
[4] = DUSP6 inhibitors restoring Erk phosphorylation by chemical complementation, primary imaging in DUSP6-transfected HeLa (AID 609;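 active means compounds giving at least 50% inhibition in the cell-based MKP-3 phosphatase rescue imaging test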;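 on inhibition: phospho-Erk level distribution per well compared with pooled transfected vehicle control wells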); conditions: HeLa MKP-3 transfected, phospho-Erk imaging KS statistic, at 10 µM, cells stimulated with TPA for 15 min
[5] = target: Dual specificity protein phosphatase 6 (Homo sapiens) (UniProt Q16828); experiment: as above; conditions: HeLa MKP-3 transfected, phospho-Erk imaging KS statistic; at 10 µM; stronger effect = higher value; cells stimulated with TPA for 15 min
[6] = target: Voltage-gated potassium channel subunit beta-2 (Rattus norvegicus) (UniProt P62483); experiment: KvBeta enzyme negative modulators, primary screen, biochemical, NADPH fluorescence (AID 622;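 active means fluorescence slope higher than the sample average by over 3 SD, cut at about -0.22 in these data, passing the limit was not always enough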;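 further: slope of raw intensity against log time taken from 70 to 1610 s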); conditions: recombinant KvBeta, 4-cyanobenzaldehyde reduction, at 10 µM, stronger effect = higher value
[7] = target: Voltage-gated potassium channel subunit beta-2 (Rattus norvegicus) (UniProt P62483); experiment: KvBeta positive modulators, primary screen, biochemical, NADPH fluorescence (AID 623;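 active means NADPH fluorescence slope more negative than the mean of all samples by about 3 SD, 99.7% confidence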;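 further: fluorescence intensity change per second fitted from 20 to 320 s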); conditions: Recombinant KvBeta, NADPH fluorescence decrease slope, 10 min; at 10 µM; stronger effect = lower value
[8] = target: Muscarinic acetylcholine receptor M4 (Homo sapiens) (UniProt P08173); experiment: compounds altering M4/GIRK thallium flux, either direction, primary screen, M4 allosteric agonist project, cell-based, HEK293 M4/GIRK, BTC-AM (AID 625;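 active means fluorescence slope after compound addition differing from the mean of all tested samples at 99.7% confidence, mostly higher but some lower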;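 further: thallium influx through GIRK channels coupled to M4 in HEK293 cells with BTC-AM dye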); conditions: at 10 µM, actives lie on both sides
[9] = inhibitors of larval lipid processing in zebrafish, primary screen, whole organism, PED6 fluorescence, gall bladder and intestine (AID 686;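 active means a full or partial loss of lipid-probe fluorescence in the fish gall bladder, intestine or both, judged by eye; inactive means no fluorescence loss, or compound toxic to the fish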;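 further: larvae 5 to 7 days old with five fish per well; signal comes from phospholipase A2 cleavage of quenched PED6 carried via bile; overnight exposure to compound and PED6 before scoring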); conditions: Zebrafish larvae PED6 lipid processing, fluorescence scoring; screened at 20 µM (by protocol)
[10] = inhibitors of Chlamydomonas gravitaxis, primary screen, whole organism, Chlamydomonas reinhardtii, WT vs cilia-less mutant, absorbance, 96-well (AID 463189); conditions: OD600 absorbance, 2 days, at 10 µM, stronger effect = higher value;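 further: 0% = wild type cc124 cells in DMSO and 100% = ciliumless bld1 mutant cells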
[11] = inhibitors of Sendai virus-induced IRF3 signaling, primary screen, TLR/RLR signaling modifier project, cell-based, Sendai virus stimulus, luciferase, 10K MLSCN set (AID 602276;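 active means inhibition at or above 50% at 10 µM; inactive means inhibition below 50%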;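 further: firefly luciferase from ISG56 promoter only with Renilla not read in this screen; 0% = Sendai virus plus DMSO and 100% = medium plus DMSO without virus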); conditions: HEK293 RL24 IRF3 luciferase reporter, at 10 µM, stronger effect = higher value
[12] = inhibitors of poly I:C-induced TLR3 signaling, primary screen, cell-based, poly I:C stimulus, luciferase, 10K MLSCN set (AID 602277;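 active means inhibition of the reporter signal at or above 50%; inactive means inhibition below 50%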); conditions: HEK293-TLR3 RL24 IRF3 luciferase reporter, at 10 µM, stronger effect = higher value
[13] = target: Alpha-2C adrenergic receptor (Homo sapiens) (UniProt P18825); experiment: modulators of alpha2C/GIRK thallium flux, primary screen, cell-based, HEK293 alpha2C/GIRK1/2 (AID 624;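 active means fluorescence slope after compound addition differing from the mean of all screened samples at 99.7% confidence, in either direction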;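 further: slope of fluorescence ratio to pre-addition baseline per second over 15 to 24 s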); conditions: thallium flux BTC fluorescence, at 10 µM, actives lie on both sides
[14] = measured here: cell density z-score
[15] = measured here: nuclear c-Myc green intensity z-score
[16] = measured here: nuclear pErk red intensity z-score, stronger effect = higher value

Sequence of Alpha-2C adrenergic receptor (Homo sapiens) (P18825 whole entry, looked up): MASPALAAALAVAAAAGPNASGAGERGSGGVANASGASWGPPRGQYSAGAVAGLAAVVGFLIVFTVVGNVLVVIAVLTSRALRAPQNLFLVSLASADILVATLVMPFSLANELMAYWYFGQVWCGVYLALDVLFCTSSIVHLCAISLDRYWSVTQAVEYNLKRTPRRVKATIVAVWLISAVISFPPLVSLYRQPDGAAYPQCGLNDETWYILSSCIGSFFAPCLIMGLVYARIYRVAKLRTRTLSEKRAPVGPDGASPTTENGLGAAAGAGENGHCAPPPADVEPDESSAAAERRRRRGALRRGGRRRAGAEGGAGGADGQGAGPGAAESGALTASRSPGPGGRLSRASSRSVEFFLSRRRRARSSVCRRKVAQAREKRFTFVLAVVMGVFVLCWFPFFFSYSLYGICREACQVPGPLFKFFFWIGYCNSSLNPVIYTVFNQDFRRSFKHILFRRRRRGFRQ
Sequence of Voltage-gated potassium channel subunit beta-2 (Rattus norvegicus) (P62483 whole entry, looked up): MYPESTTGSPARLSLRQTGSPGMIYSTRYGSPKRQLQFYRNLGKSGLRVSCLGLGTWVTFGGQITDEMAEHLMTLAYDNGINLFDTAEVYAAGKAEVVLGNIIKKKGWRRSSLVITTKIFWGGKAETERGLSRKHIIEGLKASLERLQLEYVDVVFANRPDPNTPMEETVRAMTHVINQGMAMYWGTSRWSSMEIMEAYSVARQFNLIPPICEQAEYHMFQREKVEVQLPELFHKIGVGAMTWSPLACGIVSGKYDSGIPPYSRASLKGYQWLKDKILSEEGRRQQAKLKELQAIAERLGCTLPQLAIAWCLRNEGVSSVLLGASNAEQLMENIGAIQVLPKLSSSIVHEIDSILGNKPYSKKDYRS
Sequence of Muscarinic acetylcholine receptor M4 (Homo sapiens) (P08173 whole entry, looked up): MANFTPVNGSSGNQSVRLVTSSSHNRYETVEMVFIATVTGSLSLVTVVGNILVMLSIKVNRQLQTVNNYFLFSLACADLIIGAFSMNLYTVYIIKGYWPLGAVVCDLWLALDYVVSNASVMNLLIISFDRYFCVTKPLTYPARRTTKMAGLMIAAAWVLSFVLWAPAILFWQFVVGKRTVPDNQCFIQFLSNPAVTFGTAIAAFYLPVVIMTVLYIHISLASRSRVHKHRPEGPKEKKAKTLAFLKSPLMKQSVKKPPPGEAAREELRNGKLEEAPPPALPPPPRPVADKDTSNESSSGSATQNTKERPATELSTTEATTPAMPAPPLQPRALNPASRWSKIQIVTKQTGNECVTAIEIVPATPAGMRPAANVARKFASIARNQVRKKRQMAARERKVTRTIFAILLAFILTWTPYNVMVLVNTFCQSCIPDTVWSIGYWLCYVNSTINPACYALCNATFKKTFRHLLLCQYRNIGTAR
Sequence of Dual specificity protein phosphatase 6 (Homo sapiens) (Q16828 whole entry, looked up): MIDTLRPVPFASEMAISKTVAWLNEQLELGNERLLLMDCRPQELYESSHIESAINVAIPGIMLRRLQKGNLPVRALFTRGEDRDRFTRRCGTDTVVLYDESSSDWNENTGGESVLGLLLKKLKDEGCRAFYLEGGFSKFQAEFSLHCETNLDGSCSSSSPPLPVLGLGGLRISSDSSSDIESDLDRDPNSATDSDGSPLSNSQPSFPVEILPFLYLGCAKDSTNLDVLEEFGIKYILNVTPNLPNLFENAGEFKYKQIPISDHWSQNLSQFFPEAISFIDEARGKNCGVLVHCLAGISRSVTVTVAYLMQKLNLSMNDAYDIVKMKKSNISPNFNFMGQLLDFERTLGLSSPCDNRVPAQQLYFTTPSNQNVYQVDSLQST

| SMILES | cell count [1] | inhibition [1] | inhibition of aggregation [2] | nuclei count [2] | inhibition [3] | nuclei count [3] | z-score [4, 14] | z-score [4, 15] | z-score [4, 16] | inhibition [5] | fluorescence slope [6] | NADPH fluorescence slope [7] | fluorescence slope [8] | outcome [9] | inhibition [10] | inhibition [11] | inhibition [12] | slope [13] |
| --- | --- | --- | --- | --- | --- | --- | --- | --- | --- | --- | --- | --- | --- | --- | --- | --- | --- | --- |
| CC(O)c1n(C)c(Cl)c[n+]1C (configuration not stated) | 674 | -10% (inactive) | -4% (inactive) | 103% | -67.2% (inactive) | 134% | -2.1 | -0.307 | 2.29 | 18.6% (inactive) | -0.454 (inactive) | -4.6e-05 (inactive) | 0.0053 (inactive) | inactive | -6.3% (inactive) | 17% (inactive) | 10.8% (inactive) |  |
| COC(=O)c1cc(=O)n2c(-c3ccc(OC)cc3)csc2n1 | 468 | -6.9% (inactive) | 8.7% (inactive) | 104% | -46.8% (inactive) | 133% | -0.555 | 0.15 | -1.12 | 1.98% (inactive) | -0.383 (inactive) | -3.1e-05 (inactive) | 0.00743 (inactive) | inactive | -2.61% (inactive) | 18.2% (inactive) | 19.9% (inactive) |  |
| O=S(=O)(NCc1cccnc1)c1cccc2nsnc12 | 643 | -2.6% (inactive) | -2.4% (inactive) | 125% | -80.9% (inactive) | 137% | -0.856 | 1.61 | 0.356 | -3.97% (inactive) | -0.482 (inactive) | -5e-05 (inactive) | 0.00583 (inactive) | inactive | -1.56% (inactive) | 15.1% (inactive) | 21.7% (inactive) |  |
| CCc1nc2sc3c(c2c(=O)o1)CCCC3 | 736 | -8.2% (inactive) | -11.4% (inactive) | 104% | -32.9% (inactive) | 130% | -0.371 | -1.28 | 1.35 | -2.07% (inactive) | -0.413 (inactive) | -5.4e-05 (inactive) | 0.00552 (inactive) | inactive | 8.78% (inactive) | 23% (inactive) | 35.5% (inactive) |  |
| COc1ccc(CCn2c(=N)c(C(=O)NCc3ccco3)cc3c(=O)n4ccccc4nc32)cc1 | 496 | -4.9% (inactive) | -10% (inactive) | 94.4% | -63.3% (inactive) | 108% | 0.843 | 0.0165 | -1.15 | 24.3% (inactive) | -0.516 (inactive) | -1.6e-05 (inactive) | 0.00166 (active) | inactive | -7.81% (inactive) | 5.21% (inactive) | 17.8% (inactive) |  |
| CN(C)CC(O)COc1ccc(-c2ccc(C#N)cc2)cc1 (configuration not stated) | 626 | -1.5% (inactive) | 6.6% (inactive) | 89.7% | -19.8% (inactive) | 139% | 0.638 | -0.472 | 2.41 | -2.59% (inactive) | -0.371 (inactive) | -4.8e-05 (inactive) | 0.00456 (inactive) | inactive | 98.7% (active) | -0.588% (inactive) | -4.77% (inactive) |  |
| Nc1nnnn1/N=C/c1ccccn1 | 568 | -2.8% (inactive) | -8.1% (inactive) | 98.2% | -155% (inactive) | 142% | 1.54 | -1.1 | -0.159 | 34.3% (inactive) | -0.513 (inactive) | -6e-05 (inactive) | 0.00549 (inactive) | inactive | 26.1% (inactive) | -14.9% (inactive) | -32% (inactive) |  |
| Clc1ccc2c(c1)C(N1CCNCC1)=Nc1ccccc1O2 | 676 | -0.2% (inactive) | 16.3% (inactive) | 73.5% | -61.7% (inactive) | 119% | -1.22 | -0.679 | 1.28 | -7.45% (inactive) | -0.471 (inactive) | -7.1e-06 (inactive) |  | inactive; toxic | -13.2% (inactive) and 2.47% (inactive) | 1.94% (inactive) | 23.6% (inactive) |  |
| CC(C)Oc1ccc2c(=O)c(-c3ccccc3)coc2c1 | 646 | 2.7% (inactive) |  |  | -33.4% (inactive) | 124% | -1.12 | -0.535 | 0.614 | 10.2% (inactive) | -0.425 (inactive) | -6.4e-05 (inactive) |  | inactive | -9.11% (inactive) | -37.9% (inactive) | -186% (inactive) | 0.00497 (inactive) |
| CC(CCc1ccccc1)NCC(O)c1ccc(O)c(C(N)=O)c1 (configuration not stated) | 612 | -8.1% (inactive) | -15.6% (inactive) | 103% | -7.9% (inactive) | 107% | 0.375 | -0.198 | -0.807 | 13.3% (inactive) | -0.442 (inactive) | 2.9e-05 (inactive) | 0.00425 (inactive) | inactive | 10.1% (inactive) and -0.75% (inactive) | -17.5% (inactive) | 5.32% (inactive) |  |
| CNCCCN1c2ccccc2CCc2ccccc21 | 539 | -8.9% (inactive) |  |  | -27% (inactive) | 118% | -1.38 | -0.202 | 2.91 | 15.3% (inactive) | -0.533 (inactive) | -5.3e-05 (inactive) |  | inactive | -1.03% (inactive) and 0.865% (inactive) | 0.658% (inactive) | 24.2% (inactive) | 0.00468 (inactive) |
| O=C(c1ccc2c(c1)OCCO2)N1CCCCC1 | 580 | -15% (inactive) | -3.4% (inactive) | 106% | -38.6% (inactive) | 122% |  |  |  |  | -0.406 (inactive) | 1.1e-06 (inactive) |  |  | -4.88% (inactive) | 8.03% (inactive) | 18.3% (inactive) | 0.00377 (inactive) |
| CC(C)NCC(O)COc1cccc2[nH]ccc12 (configuration not stated) | 631 | -11.5% (inactive) |  |  | -58% (inactive) | 126% | 0.107 | -0.142 | 0.346 | 3.45% (inactive) | -0.46 (inactive) | -4.4e-05 (inactive) |  | inactive | -3.19% (inactive) and 0.043% (inactive) | -0.334% (inactive) | 29.8% (inactive) | 0.00514 (inactive) |
| CC[C@H](C)C(=O)O[C@H]1C[C@@H](C)C=C2C=C[C@H](C)[C@H](CC[C@@H]3C[C@@H](O)CC(=O)O3)[C@H]21 | 724 | -11.9% (inactive) | 0.4% (inactive) | 105% | -93.9% (inactive) | 122% | 0.18 | -1.59 | -0.22 | 21.2% (inactive) |  |  |  | inactive | 14.3% (inactive) | -4.78% (inactive) | 49.1% (inactive) | 0.00586 (inactive) |
| O=C(O)c1cc(=O)cc(C(=O)O)[nH]1 | 482 | 1.8% (inactive) | 0.2% (inactive) | 98% | -58.7% (inactive) | 188% |  |  |  |  | -0.603 (inactive) | -2e-06 (inactive) | 0.00559 (inactive) |  | 3.81% (inactive) | 13.7% (inactive) | 20.1% (inactive) |  |
| CCCC(=O)Nc1ccc(OCC(O)CNC(C)C)c(C(C)=O)c1 (configuration not stated) | 693 | -4.7% (inactive) |  |  | -70.6% (inactive) | 120% | -1.73 | -0.994 | 0.31 | 11.3% (inactive) | -0.492 (inactive) | 3e-05 (inactive) |  | inactive | -6.41% (inactive) | 8.12% (inactive) | 27.1% (inactive) | 0.00505 (inactive) |
| Fc1cc(F)c(F)c(SCCc2ccncc2)c1F | 541 | -0.9% (inactive) | -11.2% (inactive) | 104% |  |  | 0.361 | 0.923 | 0.0696 | -7.28% (inactive) | -0.422 (inactive) | -1.5e-05 (inactive) |  | inactive | 97.5% (active) | 7% (inactive) | -1.64% (inactive) | 0.0056 (inactive) |
| COc1ccccc1OCC(O)COC(N)=O (configuration not stated) | 634 | 2.6% (inactive) | -4.9% (inactive) | 109% |  |  | -1.14 | 0.796 | 1.17 | 19% (inactive) | -0.507 (inactive) | -3.9e-05 (inactive) |  | inactive | -8.84% (inactive) | 9.33% (inactive) | 35.1% (inactive) | 0.00504 (inactive) |
| CN1CCN(C2=Nc3ccccc3Oc3ccc(Cl)cc32)CC1 | 536 | -3.1% (inactive) | -4.5% (inactive) | 91.8% | -3.4% (inactive) | 105% | -0.87 | 0.672 | -0.787 | 14.6% (inactive) | -0.437 (inactive) | -4.1e-05 (inactive) |  | inactive; toxic | 27.3% (inactive) and 39.2% (inactive) | 13.8% (inactive) | 41.9% (inactive) |  |
| COc1ccc2c(C)nc(Nc3nc(C)cc(C)n3)nc2c1 | 644 | -5.8% (inactive) | -15.4% (inactive) | 116% |  |  | -1.03 | 0.468 | -0.248 | -5.95% (inactive) | -0.534 (inactive) | -1e-05 (inactive) |  | inactive | -4.58% (inactive) | 14% (inactive) | 20% (inactive) | 0.00447 (inactive) |
